The values that follow come from the GenesisPotency data set.

Hit rate of the full screen: of about 290,000 compounds, about 3,000 (1%) were called active. No stated cut-off is given here; in the data, active means inhibition mostly above about 36% (no sharp cut-off); inactive means mostly below about 34%. The sample as a whole holds a higher share of actives than the screen did.

For this assay, the target named is T1, Nucleotide-binding oligomerization domain-containing protein 1, Homo sapiens (UniProt Q9Y239).
T1 sequence (whole entry): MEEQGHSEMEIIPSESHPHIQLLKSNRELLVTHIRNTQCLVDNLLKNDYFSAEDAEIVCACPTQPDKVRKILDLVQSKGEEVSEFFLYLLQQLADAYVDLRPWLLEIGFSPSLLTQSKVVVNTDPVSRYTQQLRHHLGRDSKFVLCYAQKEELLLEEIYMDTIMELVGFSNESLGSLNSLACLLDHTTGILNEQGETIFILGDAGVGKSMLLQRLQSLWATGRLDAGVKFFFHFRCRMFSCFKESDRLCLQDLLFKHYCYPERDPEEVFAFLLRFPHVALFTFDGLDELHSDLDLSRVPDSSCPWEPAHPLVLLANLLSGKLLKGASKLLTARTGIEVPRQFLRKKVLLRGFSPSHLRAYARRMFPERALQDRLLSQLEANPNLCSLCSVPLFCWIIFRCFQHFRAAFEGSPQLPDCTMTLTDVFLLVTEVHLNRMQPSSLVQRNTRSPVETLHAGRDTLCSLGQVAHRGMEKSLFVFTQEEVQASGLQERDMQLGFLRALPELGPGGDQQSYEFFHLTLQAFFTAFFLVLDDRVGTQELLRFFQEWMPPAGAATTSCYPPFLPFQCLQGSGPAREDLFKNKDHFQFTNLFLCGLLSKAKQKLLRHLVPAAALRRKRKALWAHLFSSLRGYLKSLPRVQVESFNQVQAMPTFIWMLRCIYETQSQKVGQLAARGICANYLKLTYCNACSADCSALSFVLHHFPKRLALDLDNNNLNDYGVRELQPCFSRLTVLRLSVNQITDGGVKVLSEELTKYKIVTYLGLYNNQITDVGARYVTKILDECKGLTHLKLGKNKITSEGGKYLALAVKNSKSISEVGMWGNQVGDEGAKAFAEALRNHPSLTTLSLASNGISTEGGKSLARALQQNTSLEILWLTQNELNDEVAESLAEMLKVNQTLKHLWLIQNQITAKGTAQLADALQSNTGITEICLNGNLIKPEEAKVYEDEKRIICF
In words: NOD1 signaling inhibitors, primary screen, cell-based, luminescence, uHTS (AID 1578).
In the case of `COc1cc(OC)cc(-c2nnc(NC(=O)c3ccc4c(c3)OCCO4)o2)c1`, the call was active.
As to `Nc1cc2ccncc2c2ccccc12`, the molecule was classed as active.
Under `CCOC(=O)N1CCN(C(=O)c2ccc(Cn3c(=S)[nH]c4cc5c(cc4c3=O)OCO5)cc2)CC1` stands “active”; under `CC(C)(C)c1ccc(C(=O)N2CCCCCC2=O)cc1`, “active”.
Consider `CC(C)(C)c1ccc(-c2noc(CCC(N)=O)n2)cc1`, for which the result was active.
The same measure for `O=C(N/N=C/c1ccccn1)c1cc(-c2ccc(Br)cc2)nc2ccccc12`: “active”.
With `Cc1cccc(C)c1OCC(=O)OC/C(O)=C(\C#N)c1nc2ccccc2[nH]1`, the outcome was active.
Take `O=C(NCCc1ccccc1)c1ccc2c(c1)OCCCO2`: the molecule was called active.
The same measure for `O=C(COc1ccc2c(-c3ccccc3)cc(=O)oc2c1)Nc1ccc(CCO)cc1`: “active”; for `CC(Oc1ccc(Br)cc1)c1nc2c3ccccc3nc(=S)n2[nH]1` (stereo not drawn): “active”.
`O=[N+]([O-])c1ccc(O)c(-c2cc(C(F)(F)F)nc(-c3ccccc3)n2)c1`: the molecule was classed as active.
Under `Cc1ccccc1NC(=O)/C=C/c1ccc([N+](=O)[O-])s1` stands “active”; under `CC(C)(C)C1CCC2(CC1)C(C#N)=C(SCC(=O)Nc1ccccc1)NC(=O)C2C#N` (stereo not drawn), “active”.
The same measure for `CC(/C=C1\SC(=O)N(CCCC(=O)O)C1=O)=C\c1ccccc1`: “active”; for `Nc1ncc([N+](=O)[O-])c(N2CCCCCC2)n1`: “active”.
Under `O=c1c2ccccc2nc(/C=C/c2cc(Br)ccc2O)n1CCCO` stands “active”.
Consider `COc1ccc(OC)c(/C=C/c2ccc3cccc(O)c3n2)c1`, for which the molecule was called active.
The same measure for `COc1ccc(-c2cn[nH]c2-c2ccc(OC)cc2O)cc1`: “active”; for `C/C(=N\NC(=O)c1ccc(F)cc1)c1ccccn1`: “active”.
Under `O=C(Nc1ccc2nc3n(c(=O)c2c1)CCCCC3)c1c(F)ccc([N+](=O)[O-])c1F` stands “active”; under `N=C1S/C(=C\c2ccc(-c3cccc(Cl)c3)o2)C(=O)N1c1nccs1`, “active”; under `COc1ccc(Cc2nc3ccc(C(=O)N4CCN(C)C(C)C4)cc3o2)cc1OC` (stereo not drawn), “active”.
Under `CS(=O)(=O)c1ccc(C(=O)OCc2nnc(-c3ccccc3)o2)cc1[N+](=O)[O-]` stands “active”; under `O=C(Oc1c(Cl)cc(Cl)c2cccnc12)c1ccco1`, “active”; under `CCCc1nnc(NC(=O)c2nc(S(=O)(=O)Cc3cccc(C)c3)ncc2Cl)s1`, “active”.
`Cc1c(C(C)NC(=O)c2cc(COc3cccc4cnccc34)on2)cnn1C` (stereo not drawn): the result was active.
Consider `COc1cccc(-c2nnc3n2N=C(C(C)(C)C)CS3)c1`, for which the outcome was active.
The same measure for `C=CCn1c(Oc2ccc(C(=O)OC)cc2)nc2c1c(=O)n(C)c(=O)n2C`: “active”; for `Cc1ccc(C(C)C)c(OCc2ccc(C(=O)N/N=C/c3ccc(C(=O)O)cc3)cc2)c1`: “active”; for `O=C(CCl)N1N=C(c2cccs2)CC1c1ccco1` (stereo not drawn): “active”.
The same measure for `Cc1ccc(Cc2c(C)c(C#N)c3[nH]c4ccccc4n3c2=O)cc1`: “active”; for `Cn1nccc1C(=O)NC1CCCc2c1cnn2-c1ccc(F)cc1F` (stereo not drawn): “active”.
Turning to `COc1ccc(NC(=O)c2ccc(-c3ccccc3)cc2)cc1NS(=O)(=O)c1ccc(F)cc1`, the outcome was active.
The same measure for `Nc1ncc(Br)cc1S(=O)(=O)Nc1cc(C(F)(F)F)cc(C(F)(F)F)c1`: “active”; for `O=C(NCc1cccnc1)/C(=C/c1ccc(-c2ccc(Cl)cc2)o1)S(=O)(=O)c1ccccc1`: “active”; for `C=CCn1c(Oc2ccccc2F)nc2c1c(=O)n(C)c(=O)n2C`: “active”.
The same measure for `O=C(Nc1nc(-c2ccccn2)cs1)Nc1ccc(F)cc1F`: “active”; for `C=C1C(=O)O[C@@H]2C[C@@H](C)[C@@H]3C=CC(=O)[C@@]3(C)[C@@H](OC(C)=O)[C@H]12`: “active”.
For `O=S(=O)(Nc1nc2ccccc2nc1N1CCN(c2ccccc2F)CC1)c1ccc(Cl)cc1`, the result was active.
Under `COc1ccc(C2C(O)C(c3c[nH]c4ccccc34)=NN2C(=O)CCl)cc1` (stereo not drawn) stands “active”.
Under `C/C(=N\NC(=O)Cc1ccc(Cl)cc1)c1ccccn1` stands “active”.
The same measure for `Cc1nc2ccccc2c(C)c1C(=O)c1ccc(F)cc1.Cl`: “active”; for `COc1ccc(-c2cc(C(F)(F)F)nc(S(=O)(=O)CCCC(=O)Nc3cccnc3Cl)n2)cc1OC`: “active”.
As for `Cc1ccc(NC(=O)Nc2nnc(-c3ccncc3)s2)cc1C`, the call was active.
Under `O=C(CSc1nnc2c(n1)[nH]c1ccccc12)NC1CCCCC1` stands “active”.
Consider `Cc1ccc2nc(-c3ccc4c(c3)OCCO4)cn2c1`, for which the outcome was active.
In the case of `Cc1c(C(=O)Nc2nc3ccccc3[nH]2)oc2ccc(Br)cc12`, the result was active.
Under `COc1ccc(-c2cc3nc(CCl)[nH]c(=O)c3s2)cc1` stands “active”; under `CCN1/C(=C/C=C/C=C/C=C/c2sc3ccccc3[n+]2CC)Sc2ccccc21.[I-]`, “active”; under `COc1ccc(CCNc2ncnc3c2oc2ccccc23)cc1OC.Cl`, “active”.
With `O=C(COC(=O)c1ccccc1C(=O)c1ccc(Cl)c([N+](=O)[O-])c1)NC1CC1`, the molecule was classed as active.
The same measure for `Cc1ccnc(NC(=O)Cc2ccc(-c3ccccc3)cc2)c1`: “active”; for `COc1ccc2c(c1)c(C(C)=O)c(C)n2CCc1ccccc1`: “active”; for `CCOC(=O)C1=C(C)N=c2s/c(=C/c3cccc([N+](=O)[O-])c3O)c(=O)n2C1c1ccccc1` (stereo not drawn): “active”.
For `CC(=O)N1CCCc2cc(S(=O)(=O)N3CCCC(C(=O)N4CCN(c5cc(C)ccc5C)CC4)C3)ccc21` (stereo not drawn), the call was active.
Under `COCCOC(=O)c1[nH]c2c(c1C)C(=O)CC(c1cc(OC)c(OC)c(OC)c1)C2` (stereo not drawn) stands “active”; under `Cc1nn(-c2ccccc2)c(Cl)c1CN(C(=O)CCl)c1ccc(Cl)cc1`, “active”; under `O=C(Nc1ccc(Cl)c(Cl)c1)Nc1ccc(Br)cc1F`, “active”.
The same measure for `CCn1c(Oc2ccccc2F)nc2c1c(=O)n(C)c(=O)n2C`: “active”; for `Cc1ccc(C)c(N2CCN(C(=O)CCCCCn3c(=S)[nH]c4ccc(N5CCOCC5)cc4c3=O)CC2)c1`: “active”; for `Br.CCCCCCCCCCn1ccc(=N)cc1`: “active”.
As for `Cn1c(SC2=CS(=O)(=O)c3ccccc32)nc2ccccc21`, the outcome was active.
The same measure for `COc1ccc(CCNC(=O)C(C)n2nc(C)c3c(C)n(-c4ccc(C)cc4)nc3c2=O)c(OC)c1` (stereo not drawn): “active”; for `Cc1ccc(C)c(NC(=O)c2ccccc2NS(=O)(=O)c2cc([N+](=O)[O-])ccc2C)c1`: “active”.
Consider `CCCCN(c1ccccc1)c1ncnc(N)c1[N+](=O)[O-]`, for which the outcome was active.
The same measure for `COc1ccc(OC)c(CCNC(=O)Cn2nc(C)c3c(C)n(-c4ccc(C)cc4)nc3c2=O)c1`: “active”; for `CCN(CC)S(=O)(=O)c1cccc(-n2c(O)c(C=Nc3ccccc3C(=O)O)c3ccccc3c2=O)c1`: “active”.
Take `N#C/C(=C\c1ccc(O)c([N+](=O)[O-])c1)c1nc2ccccc2s1`: the molecule was classed as active.
On to `COc1ccc2c(c1OC)C(=O)OC2Nc1nc(-c2ccccc2)cs1` (stereo not drawn), for which the outcome was active.
As for `Cc1sc2ncnc(Sc3nnnn3-c3ccccc3)c2c1C`, the call was active.
The same measure for `Cc1cc(C)c(C(=O)/C=C/c2cccc3ccccc23)c(=O)[nH]1`: “active”; for `COc1cccc(N2CCN(c3ncnc4c3[nH]c3ccccc34)CC2C)c1` (stereo not drawn): “active”.
The same measure for `O=C(Nc1nnc(-c2ccco2)o1)c1ccc2ccccc2c1`: “active”; for `CN(C)c1ccnc2sc3c(=O)n(Cc4ccccc4)cnc3c12`: “active”; for `O=C(Nc1cc(C(F)(F)F)cc(C(F)(F)F)c1)Nc1cnn(-c2ccc([N+](=O)[O-])cc2)c1C(F)(F)F`: “active”.
The same measure for `COC(=O)c1ccc(Nc2c([N+](=O)[O-])c(=O)oc3ccccc23)cc1`: “active”; for `Cc1ccc2cccc(NS(=O)(=O)c3ccccc3)c2n1`: “active”.
Regarding `CC1CCc2nc(N)c(C#N)c(-c3cccnc3)c2C1` (stereo not drawn), the molecule was called active.
The same measure for `Cc1ccccc1-n1nnnc1Sc1nnnn1-c1ccccc1`: “active”; for `COc1cccc(N(C(=O)CCl)C(C(=O)NCCc2ccccc2)c2cccs2)c1` (stereo not drawn): “active”; for `CNC(=O)COC(=O)c1ccccc1C(=O)c1ccc(Cl)c([N+](=O)[O-])c1`: “active”.
For the molecule `COc1cccc(NC(=O)CN(C)CC(=O)Nc2ccc(C)c([N+](=O)[O-])c2)c1`, the molecule was called active.
The same measure for `Cc1nn(-c2ccccc2)c(Cl)c1C(=O)N1CCN(c2ncnc3c2cnn3-c2ccccc2)CC1`: “active”; for `O=[N+]([O-])c1ccc(Oc2ccc(F)cc2)c2ccncc12`: “active”.
Under `N#CC(C#N)=C(Nc1ccc(F)cc1)SCc1cccc(Br)c1` stands “active”; under `Cc1ccc(-n2nc3c(=O)n(C(C)C(=O)NCCc4cccs4)nc(C)c3c2C)cc1` (stereo not drawn), “active”.
The same measure for `O=C(NCc1cccs1)c1nc2c(nnn2Cc2ccccc2Cl)c(=O)[nH]1`: “active”; for `COC(=O)c1cccc2c1-c1ccccc1/C2=N/O`: “active”.
Take `O=C(Sc1cccc2cccnc12)c1ccccc1Br`: the molecule was called active.
With `Cc1cc(Cl)c(S(=O)(=O)N2CCN(c3ccc(F)cc3)CC2)cc1OCC(=O)NC1CCCCC1`, the molecule was called active.
As to `Cc1cccnc1Nc1nc(-c2ccccn2)cs1`, the call was active.
Under `O=C(NCCCSc1ccccc1)c1cc(Cl)ccc1O` stands “active”; under `COc1cc(NC(=O)COc2cc(O)c3c(c2)OC(C)(C)CC3=O)cc(OC)c1OC`, “active”; under `CC(C)NC(=O)c1sc(=S)n2c1[nH]c(=O)c1ccc(C(=O)NCCc3ccc(Cl)cc3)cc12`, “active”.
The same measure for `O=[N+]([O-])c1ccc(Sc2cccc3cccnc23)c([N+](=O)[O-])c1`: “active”; for `Cc1ccc(-c2c3c(nc4sc(C(N)=O)c(N)c24)CCC3)cc1`: “active”; for `Cc1cccc(CSc2cccc3cccnc23)c1`: “active”.
Take `COc1cc(OC)c(OC)cc1/C=C/C(=O)c1ccc(NS(=O)(=O)c2ccc(C)cc2)cc1`: the molecule was classed as active.
Under `CN(C)S(=O)(=O)c1cccc(NC(=O)c2ccc(COc3ccccc3)cc2)c1` stands “active”; under `COc1cccc(NS(=O)(=O)c2ccc3c(c2)CCN3C(C)=O)c1`, “active”.
Under `O=C(NNC(=O)c1ccccc1OCc1ccc(F)cc1)c1ccccc1O` stands “active”.
The same measure for `N#CCc1ccc(NC(=O)c2ccc(CN3CCc4ccccc4C3)cc2)cc1`: “active”.
As for `COc1ccc(-c2cc(=O)oc3c(C)c(O)ccc23)cc1`, the molecule was classed as active.
The same measure for `Fc1ccc(NC(=S)NNc2ncc(C(F)(F)F)cc2Cl)c(F)c1`: “active”.
For `O=C(Nc1ccc(Cl)cn1)C1CCN(c2ncnc3c2nc2n3CCCCC2)CC1`, the call was active.
As for `O=C(N/N=C/c1ccccn1)c1cc([N+](=O)[O-])cc([N+](=O)[O-])c1`, the outcome was active.
The same measure for `COc1ccc(-n2c(C)c(C(C)=O)c3cc(O)ccc32)cc1`: “active”; for `O=[N+]([O-])c1ccc(NC(=S)NCc2ccc(F)cc2)cc1`: “active”.
